# Hits are enriched below; roughly 27% of the tested compounds scored in any of these assays.
# CYP2C19 act = human CYP2C19 activators, primary screen, biochemical, luminescence; activation factor at 5 µM; 96,000 tested, under 10 active; Cytochrome P450 2C19 (Homo sapiens), P33261; recombinant CYP2C19, luciferin-H EGE luminescence; stronger effect = higher value; 0 = fully inhibited enzyme, 1 = untreated enzyme;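 active means activation factor of at least 2 at 5 µM in the primary screen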
# CYP2C19 inh = blockers of cytochrome P450 2C19 activity – biochemical, luminescence, ADME assay, primary screen | P33261 | CYP2C19 Supersomes, luciferin-H EGE luminescence, 30 min | inhibition, % at 5 µM | actives 21% (n = 96,000);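 active means CYP2C19 inhibition above a set limit at 5 µM in the primary screen, cut at about 50% in these data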
# CYP2C9 act = human CYP2C9 activators, primary screen, biochemical, luminescence | recombinant CYP2C9, luciferin-H conversion; stronger effect = higher value; factor 1 = untreated enzyme, 0 = blocked | activation factor at 5 µM | actives 1.4% (n = 96,000) | AID 1024, 2008;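 active means activation factor of 2 or more for CYP2C9 at a 5 µM dose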
# Target sequence (P11712 whole entry, looked up): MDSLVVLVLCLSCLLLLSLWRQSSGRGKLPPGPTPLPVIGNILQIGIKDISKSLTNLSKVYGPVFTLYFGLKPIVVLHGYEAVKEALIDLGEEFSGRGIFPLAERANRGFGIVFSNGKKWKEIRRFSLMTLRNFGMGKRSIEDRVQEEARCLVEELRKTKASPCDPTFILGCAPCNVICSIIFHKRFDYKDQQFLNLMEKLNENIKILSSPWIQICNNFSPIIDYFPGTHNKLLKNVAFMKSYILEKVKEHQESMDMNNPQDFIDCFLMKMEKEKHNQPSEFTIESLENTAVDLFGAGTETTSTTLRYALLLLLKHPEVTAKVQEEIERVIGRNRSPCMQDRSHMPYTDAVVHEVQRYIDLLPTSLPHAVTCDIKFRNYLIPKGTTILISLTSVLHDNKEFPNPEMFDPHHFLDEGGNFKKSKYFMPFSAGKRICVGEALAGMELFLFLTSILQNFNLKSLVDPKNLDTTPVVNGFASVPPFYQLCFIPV
# sEH act = soluble epoxide hydrolase activators, primary screen, biochemical, human sEH; purified human sEH enzymatic activity, activator screen; Bifunctional epoxide hydrolase 2 (Homo sapiens), P34913; actives 0.04% (n = 91,000); activation, % at 2 µM; in the data active means activation above about 37%
# sEH inh = soluble epoxide hydrolase inhibitors, primary screen, biochemical, human sEH. recombinant human sEH enzymatic activity assay. actives 0.34% (n = 91,000). Bifunctional epoxide hydrolase 2 (Homo sapiens), P34913. AID 707, 2007. inhibition, % at 2 µM; in the data active means inhibition above about 80%
# CYP2C9 inh = blockers of cytochrome P450 2C9 activity – biochemical, luminescence, ADME assay, primary screen | P11712 | CYP2C9 Supersomes, luciferin-H conversion | inhibition, % at 5 µM | actives 20% (n = 96,000) | AID 777, 2007;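 active means blocking of liver enzyme CYP2C9 beyond about 50% at 5 µM, limit read from the data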
# Hits are given with their value; - = inactive; . = no result given.
SMILES,CYP2C19 act,CYP2C19 inh,CYP2C9 act,sEH act,sEH inh,CYP2C9 inh
O=C1c2ccccc2-c2onc3ccc(NCCCn4ccnc4)c1c23,-,92,-,-,-,97
O=C(Nc1ccc(Cl)cc1)N(Cc1nnc2n1CCCCC2)c1ccccc1,-,-,-,-,-,-
Cc1nc(SCC(=O)OCc2ccccc2)c(C#N)c(-c2ccccc2)c1C(=O)Nc1ccccc1,-,-,-,-,-,59
COc1ccc(-c2noc(-c3cc4ccccc4oc3=O)n2)cc1,-,-,-,-,-,-
CCc1cc([N+](=O)[O-])cc(CC)c1N,-,55,-,-,-,-
O=C(CCN1CCN(CC(=O)Nc2ccccc2Cl)CC1)Nc1ccccc1F,-,77.1,-,-,-,-
O=C(CSc1nnc2c3cc(F)ccc3nc(-c3ccccc3)n12)N1CCOCC1,.,.,.,-,-,.
Cc1nn(-c2ccccc2)c(Cl)c1C(=O)OC(C)C(=O)Nc1ccc2c(c1)OCO2 (stereo unspecified),-,85,-,-,-,79
COc1ccc(-c2cc(C(=O)N/N=C/c3sccc3C)c3ccccc3n2)c(OC)c1,-,65,-,-,-,88
Cc1cccc(N2CCN(S(=O)(=O)c3ccc4c(c3)CCN4C(=O)CCC(=O)O)CC2C)c1 (stereo unspecified),-,-,-,-,-,-
CCOC(=O)C1=NN(c2cccc(C)c2)C2(S1)SC(C(C)=O)=C(C)N2c1ccccc1 (stereo unspecified),-,-,-,-,-,80
CC(C)N(C(=O)C(F)(F)F)C(C(=O)NC1CCCCC1)c1ccncc1 (stereo unspecified),.,.,.,-,-,.
O=C(CCC1COc2ccccc2O1)Nc1cccnc1 (stereo unspecified),-,81,-,-,-,-
CCOC(=O)c1c(N2C(=O)C=CC2=O)sc(C)c1C,-,-,-,-,-,-
COc1ccc(CCN(Cc2nc3ccccc3c(=O)[nH]2)C(=O)c2ccco2)cc1OC,-,-,-,-,-,-
Cc1occc1-c1nnc(SCC(=O)c2cc3ccccc3oc2=O)o1,-,-,-,.,.,90
O=C(Nc1cccc(Cl)c1)Nc1cccc(Cl)c1,.,.,.,-,-,.
Cc1ccc(NC(=O)CSc2nnc(Cc3cccn3C)n2-c2ccc(F)cc2)cc1,-,-,-,-,-,-
CC(=O)N1CCN(c2ccc(Oc3nnnn3-c3ccccc3)cc2)CC1,-,-,-,.,.,-
Cc1ccc2oc(=O)n(CCOc3ccccc3Cl)c2c1,-,-,-,-,-,-
CC(C)COc1ccc(C(=O)NCc2ccco2)cc1,-,-,-,-,-,-
CC(=O)OCC(OC(C)=O)C(OC(C)=O)C(OC(C)=O)C(=O)Nc1ccccc1C (stereo unspecified),-,-,-,-,-,-
CSc1nc(N)c2c3c(sc2n1)COC(C(C)C)C3 (stereo unspecified),-,94.5,-,-,-,-
COC(=O)C(CCCCNC(=O)OCc1ccccc1)NC(=O)CN (stereo unspecified),-,51.1,-,-,-,-
Cc1oc(-c2ccccc2)nc1CS(=O)CC(=O)N1CCc2ccccc2C1 (stereo unspecified),-,61,-,.,.,68
SMILES,CYP2C19 act,CYP2C19 inh,CYP2C9 act,sEH act,sEH inh,CYP2C9 inh
Nc1nc(CN2CCN(c3cccc(Cl)c3)CC2)nc(N2CCCc3ccccc32)n1,-,-,-,-,-,-
Nn1c(-c2ccco2)n[nH]c1=S,-,-,-,-,-,-
CC1(c2ccccc2)CC(C)(C)N(C(=O)C2CCCO2)c2ccccc21 (stereo unspecified),-,77,-,-,-,66
O=C(CSC1=NCCS1)N1CCCCCC1,-,57,-,.,.,-
CC1=C(C(=O)NCc2ccccc2)C(c2cccs2)n2ncnc2N1 (stereo unspecified),-,-,-,.,.,-
COc1cc2c(cc1OC)CN(C(=O)COc1ccc(C)c(C)c1)CC2,-,72.4,-,-,-,62.4
CN(CC(N)=O)S(=O)(=O)c1ccc(F)cc1,-,-,-,-,-,-

# Assay outcomes from PubChem.
